# ChEMBL document CHEMBL5724796, “Tm Shift (DSF) assay results for EUbOPEN Chemogenomics Library” (2024)
# Non-standard residues stand in square brackets, D forms with d. Residues, ends and D or L forms follow the SMILES beside them. *: point of attachment. Nle = CCCC[C@H](N)C(=O)O; Boc = CC(C)(C)OC(=O)*; CH2Cl = ClC*
# Experiments:
# Conditions in all cases: Compound concentration 20.0 uM
# [1] = target: Tyrosine-protein kinase ABL1 (Homo sapiens) (UniProt P00519)
# [2] = target: Bromodomain-containing protein 4 (Homo sapiens) (UniProt O60885)
# [3] = target: Cyclin-dependent kinase 2 (Homo sapiens) (UniProt P24941)
# [4] = target: Casein kinase I isoform delta (Homo sapiens) (UniProt P48730)
# [5] = target: Glycogen synthase kinase-3 beta (Homo sapiens) (UniProt P49841)
# [6] = target: Mitogen-activated protein kinase 1 (Homo sapiens) (UniProt P28482)
# [7] = target: T1, Aurora kinase A (Homo sapiens) (UniProt O14965)
# T1 sequence (whole entry): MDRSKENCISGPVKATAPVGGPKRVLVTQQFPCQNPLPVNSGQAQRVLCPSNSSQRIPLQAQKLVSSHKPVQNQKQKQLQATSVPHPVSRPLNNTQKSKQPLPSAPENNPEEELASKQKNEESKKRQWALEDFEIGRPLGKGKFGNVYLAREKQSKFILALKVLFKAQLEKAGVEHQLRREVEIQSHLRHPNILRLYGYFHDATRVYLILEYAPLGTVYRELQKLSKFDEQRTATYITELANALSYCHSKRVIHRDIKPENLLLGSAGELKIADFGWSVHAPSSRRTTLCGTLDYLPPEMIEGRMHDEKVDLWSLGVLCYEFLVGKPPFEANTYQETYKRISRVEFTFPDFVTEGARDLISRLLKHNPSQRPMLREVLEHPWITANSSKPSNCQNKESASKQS
# [8] = target: T2, Transcription intermediary factor 1-alpha (Homo sapiens) (UniProt O15164)
# T2 sequence (whole entry): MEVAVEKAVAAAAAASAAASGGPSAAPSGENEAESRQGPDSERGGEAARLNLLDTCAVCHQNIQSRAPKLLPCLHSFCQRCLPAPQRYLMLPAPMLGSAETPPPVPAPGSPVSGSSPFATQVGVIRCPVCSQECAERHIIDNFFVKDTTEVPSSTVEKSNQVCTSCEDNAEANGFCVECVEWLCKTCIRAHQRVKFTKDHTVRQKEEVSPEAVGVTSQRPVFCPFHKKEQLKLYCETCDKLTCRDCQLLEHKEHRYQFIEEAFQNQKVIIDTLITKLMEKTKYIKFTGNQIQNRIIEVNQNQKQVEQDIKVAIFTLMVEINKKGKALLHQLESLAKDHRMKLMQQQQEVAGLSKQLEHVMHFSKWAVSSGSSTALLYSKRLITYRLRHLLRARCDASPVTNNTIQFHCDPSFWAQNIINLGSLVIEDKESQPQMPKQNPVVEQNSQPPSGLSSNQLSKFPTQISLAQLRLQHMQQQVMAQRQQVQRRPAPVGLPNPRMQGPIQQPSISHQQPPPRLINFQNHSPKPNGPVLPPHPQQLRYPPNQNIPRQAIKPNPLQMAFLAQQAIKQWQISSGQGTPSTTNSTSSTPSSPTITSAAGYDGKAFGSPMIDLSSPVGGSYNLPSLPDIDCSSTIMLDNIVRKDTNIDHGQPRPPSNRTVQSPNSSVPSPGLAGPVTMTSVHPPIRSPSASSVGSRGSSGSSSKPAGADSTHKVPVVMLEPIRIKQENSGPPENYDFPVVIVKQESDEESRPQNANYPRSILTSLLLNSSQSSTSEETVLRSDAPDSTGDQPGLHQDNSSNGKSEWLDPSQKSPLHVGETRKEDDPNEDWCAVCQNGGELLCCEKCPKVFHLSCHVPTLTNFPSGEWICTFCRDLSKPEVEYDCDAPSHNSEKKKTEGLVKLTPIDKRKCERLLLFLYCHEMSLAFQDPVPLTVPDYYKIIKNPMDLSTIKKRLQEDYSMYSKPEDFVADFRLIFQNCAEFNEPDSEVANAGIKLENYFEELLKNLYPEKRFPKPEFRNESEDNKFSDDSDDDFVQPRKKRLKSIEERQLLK
# Chain of Glycogen synthase kinase-3 beta (Homo sapiens) (P49841 whole entry, looked up): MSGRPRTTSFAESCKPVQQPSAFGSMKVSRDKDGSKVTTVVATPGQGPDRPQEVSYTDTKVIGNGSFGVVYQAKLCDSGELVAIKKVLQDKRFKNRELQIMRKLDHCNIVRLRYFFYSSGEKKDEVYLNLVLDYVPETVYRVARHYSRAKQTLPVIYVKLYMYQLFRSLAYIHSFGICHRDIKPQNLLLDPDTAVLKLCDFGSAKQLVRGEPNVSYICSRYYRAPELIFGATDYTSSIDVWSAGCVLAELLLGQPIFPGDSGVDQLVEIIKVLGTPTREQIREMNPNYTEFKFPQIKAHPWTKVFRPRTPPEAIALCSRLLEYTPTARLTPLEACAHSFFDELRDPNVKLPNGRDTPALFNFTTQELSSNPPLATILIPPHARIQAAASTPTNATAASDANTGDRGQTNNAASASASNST
# Chain of Tyrosine-protein kinase ABL1 (Homo sapiens) (P00519 whole entry): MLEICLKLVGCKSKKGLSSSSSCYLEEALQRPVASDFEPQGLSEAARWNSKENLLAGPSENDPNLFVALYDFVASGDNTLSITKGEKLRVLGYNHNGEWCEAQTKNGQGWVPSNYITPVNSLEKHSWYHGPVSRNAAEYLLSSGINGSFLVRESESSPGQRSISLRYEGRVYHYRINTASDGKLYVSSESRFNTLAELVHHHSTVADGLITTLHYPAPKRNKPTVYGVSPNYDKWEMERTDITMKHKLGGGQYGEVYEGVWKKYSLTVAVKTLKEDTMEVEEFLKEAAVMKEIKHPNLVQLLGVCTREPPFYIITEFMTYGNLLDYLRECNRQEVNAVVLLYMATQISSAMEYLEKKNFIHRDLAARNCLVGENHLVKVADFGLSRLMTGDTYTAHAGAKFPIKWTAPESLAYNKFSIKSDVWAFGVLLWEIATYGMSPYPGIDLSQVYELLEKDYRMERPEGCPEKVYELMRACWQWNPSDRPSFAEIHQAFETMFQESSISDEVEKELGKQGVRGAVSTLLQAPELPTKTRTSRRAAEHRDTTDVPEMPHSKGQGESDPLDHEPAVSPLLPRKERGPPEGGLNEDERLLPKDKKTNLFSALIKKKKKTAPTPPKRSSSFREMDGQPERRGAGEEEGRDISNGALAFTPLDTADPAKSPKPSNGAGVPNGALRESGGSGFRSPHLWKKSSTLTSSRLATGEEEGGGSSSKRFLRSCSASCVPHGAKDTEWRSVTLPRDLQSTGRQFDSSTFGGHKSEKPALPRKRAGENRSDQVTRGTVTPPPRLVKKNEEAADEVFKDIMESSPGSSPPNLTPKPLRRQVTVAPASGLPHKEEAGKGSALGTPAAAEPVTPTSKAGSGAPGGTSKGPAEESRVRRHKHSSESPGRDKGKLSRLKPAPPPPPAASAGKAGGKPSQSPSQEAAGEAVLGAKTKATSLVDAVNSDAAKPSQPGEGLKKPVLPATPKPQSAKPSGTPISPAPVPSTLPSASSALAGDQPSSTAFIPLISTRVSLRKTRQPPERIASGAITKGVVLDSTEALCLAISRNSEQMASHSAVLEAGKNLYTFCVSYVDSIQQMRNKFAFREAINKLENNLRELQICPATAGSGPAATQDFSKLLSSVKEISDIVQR
# Chain of Mitogen-activated protein kinase 1 (Homo sapiens) (P28482 whole entry): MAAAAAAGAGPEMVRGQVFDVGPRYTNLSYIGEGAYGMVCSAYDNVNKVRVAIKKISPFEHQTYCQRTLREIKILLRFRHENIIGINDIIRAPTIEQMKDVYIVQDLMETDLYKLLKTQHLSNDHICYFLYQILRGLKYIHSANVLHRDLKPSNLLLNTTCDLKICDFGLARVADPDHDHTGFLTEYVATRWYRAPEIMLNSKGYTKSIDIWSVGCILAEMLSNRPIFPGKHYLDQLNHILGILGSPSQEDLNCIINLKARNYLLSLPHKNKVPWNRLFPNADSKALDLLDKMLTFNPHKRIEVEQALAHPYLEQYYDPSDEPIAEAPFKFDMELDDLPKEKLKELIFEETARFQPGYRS
# Chain of Casein kinase I isoform delta (Homo sapiens) (P48730 whole entry, looked up, canonical isoform): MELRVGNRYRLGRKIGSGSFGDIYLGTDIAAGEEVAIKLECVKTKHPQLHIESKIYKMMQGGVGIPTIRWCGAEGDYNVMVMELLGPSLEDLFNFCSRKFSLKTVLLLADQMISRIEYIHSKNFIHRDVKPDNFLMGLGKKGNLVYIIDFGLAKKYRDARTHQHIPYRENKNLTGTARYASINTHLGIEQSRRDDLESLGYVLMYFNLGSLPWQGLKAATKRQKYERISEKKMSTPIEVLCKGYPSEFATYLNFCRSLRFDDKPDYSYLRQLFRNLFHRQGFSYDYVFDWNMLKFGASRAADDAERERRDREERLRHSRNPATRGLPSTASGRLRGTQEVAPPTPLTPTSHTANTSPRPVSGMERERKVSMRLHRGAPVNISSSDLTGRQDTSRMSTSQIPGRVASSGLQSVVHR
Compound,ΔTm [1] [°C],ΔTm [2] [°C],ΔTm [3] [°C],ΔTm [4] [°C],ΔTm [5] [°C],ΔTm [6] [°C],ΔTm [7] [°C],ΔTm [8] [°C]
CC(C)(C)OC(=O)N1CCC[C@H]1C(=O)N1CCC[C@H]1C=O (Boc-Pro-Pro-aldehyde),0.36,-1.7,0.06,-0.53,-0.11,0.63,-2.5,-0.63
NS(=O)(=O)OC[C@H]1C[C@@H](Nc2ncncc2C(=O)c2ccn(Cc3cccc(Br)c3)n2)C[C@@H]1O,0.71,-2.22,0.03,0.64,1.22,0.37,-1.76,-1.07
CC(C)NC(=O)c1ccc(OC(F)F)c(OCC2CC2)c1,0.64,-3.14,0.29,-0.07,-0.46,0.24,-2.33,1.71
O=C(NCC(=O)N1CCCCC1)Nc1ccc2nnsc2c1,0.46,-0.58,0.28,0.06,0.23,-0.52,-0.71,0.08
O=C(NCCCCCCCCNC(=O)C(Cl)Cl)C(Cl)Cl,0.05,-2.38,-0.1,-0.18,-1.79,-0.02,-1.73,1.02
O=C(CCCCCCNC(=O)c1cnc(N(c2ccccc2)c2ccccc2Cl)nc1)NO,0.43,-2.47,0.09,0.15,-0.06,-0.04,-0.63,-0.75
CNC(=O)c1cc(Nc2ccnc(Nc3ccc(CCNC(=O)OC(C)(C)C)cc3)n2)n[nH]1,0.52,-6.4,-0.49,0.55,-1.3,-12.3,-0.62,0.91
O=[N+]([O-])c1c(Nc2cc(F)cc(Cl)c2)ccc2nonc12,0.44,-2.93,0.03,-0.44,-0.33,0.07,-2.49,-0.26
NC(=S)c1cccc(-c2cn(C3CCN(S(=O)(=O)C(F)(F)F)CC3)c3cc(CNC(=O)C4CNC4)ccc23)c1,0.61,-0.14,1.5,-0.09,-0.8,0.28,-1.57,0
C[C@H](c1nc2c(cnn2C2CCOCC2)c(=O)[nH]1)N1CC(Oc2ccccc2)C1,0.76,-2.52,0.6,-0.29,3.31,0.49,-1.78,0.73
CC(=O)N[C@@H](Cc1ccccc1)C(=O)N[C@@H](CC(C)C)C(=O)N[C@H](C(=O)N[C@@H](CC(=O)O)C(=O)CCl)[C@@H](C)O (Ac-FLTD-CH2Cl),0.28,-2.88,0.03,0.15,-0.18,-0.16,-0.89,-0.91
CCCNC(=O)[C@H]1O[C@@H]1C(=O)N[C@H](C(=O)N1CCC[C@H]1C(=O)O)[C@@H](C)CC,0.43,-1.16,-0.18,-0.02,0.22,-0.39,-1.17,-0.81
Cc1c(NC(=O)c2cc(C(N)=O)nc3cc(F)ccc23)c(C(F)(F)F)nn1Cc1ccc(C#N)cc1,0.61,-2.09,0.06,0.03,0.78,0.34,-2.13,1.34
CS(=O)(=O)n1cc2c(n1)CN([C@H]1CO[C@H](c3cc(F)ccc3F)[C@@H](N)C1)C2,0.01,1.23,0.1,-0.33,-0.84,0.32,-2.29,-0.65
CCCC[C@@H](C=O)NC(=O)[C@H](CC(C)C)NC(=O)[C@H](CC(C)C)NC(C)=O (Ac-Leu-Leu-[Nle]-aldehyde),0.18,-2.71,0.09,0.12,-0.45,0.06,-1.13,-1.21
Cc1cc(C)c(CNC(=O)c2cc(-c3ccc(N4CCN(C)CC4)nc3)cc3c2c(C)cn3C(C)C)c(=O)[nH]1,0.38,-2.02,0.39,0.02,0,0.02,-1.34,-0.72
COC(=O)C1=C(C(=O)OC)[C@@]2([C@@H](Cc3ccc(C)cc3)Nc3ccccc3)C=C[C@@H]1O2,0.44,-0.64,0.54,-0.66,-1.68,-0.27,-2.34,1.28
C=CC(=O)Nc1cccc(-c2c[nH]cc2CN(C)CCN)c1,0.53,-1.27,0.4,-0.04,-1.22,0.08,-0.37,-1.19
COc1ccc(-c2c(-c3ccc(C#N)c(F)c3)nc(N3CCC(N)CC3)n(C)c2=O)cc1F,0.65,-3.53,0,0,-0.33,0.2,-2.24,-0.36
CC(=O)N[C@@H](CC(=O)O)C(=O)N[C@@H](CC(N)=O)C(=O)N[C@@H](CC(C)C)C(=O)N[C@H](C=O)CC(=O)O,0.21,-3.48,0.27,-0.23,-0.99,0.1,-0.95,0.8
CCC(CC)(NC(=O)C(C)C)C(=O)N[C@@H](CCCNC(=N)N)C(=O)NC1(C(=O)NC(c2ccc(F)cc2)c2ccc(F)cc2)CCCC1,0.63,-1.92,-0.27,0.35,-0.5,-0.02,-0.05,-1.17
CC(C)(C)OC(=O)N1CCN(C(=O)n2cc(-c3ccc(OC(F)(F)F)cc3)nn2)C(Cc2ccccc2)C1 (stereo unspecified),0.06,-0.12,0.53,-0.73,-0.69,-0.4,-1.5,-0.53
